Data reported in PubChem BioAssay (NCATS).
Results filed as inconclusive are left out. Active and inactive are the calls of the source. Unless noted, the call rests on the fitted dose curve.

Legend:
[1] = qHTS for Inhibitors of the Functional Ribonucleoprotein Complex (vRNP) of Lassa (LASV) Arenavirus: LASV Primary Screen - GLuc reporter signal (AID 1347082; calls by dose curve; tested in HEK293 reporter line; further: nearly all actives have a fitted effect of over 60% in size)
[2] = qHTS for Inhibitors of the Functional Ribonucleoprotein Complex (vRNP) of Lassa (LASV) Arenavirus: Viability assay - alamar blue signal for LASV Primary Screen (AID 1347083; calls by dose curve; tested in HEK293 reporter line; further: nearly all actives have a fitted effect of over 80% in size)
[3] = qHTS for Inhibitors of the Functional Ribonucleoprotein Complex (vRNP) of Lymphocytic Choriomeningitis Arenaviruses (LCMV): Viability assay - alamar blue signal for LCMV Primary Screen (AID 1347085; calls by dose curve; tested in HEK293 reporter line; further: nearly all actives have a fitted effect of over 80% in size)
[4] = molecular target: Nucleoprotein (Lymphocytic choriomeningitis virus (strain Armstrong)) (UniProt P09992); test: qHTS for Inhibitors of the Functional Ribonucleoprotein Complex (vRNP) of Lymphocytic Choriomeningitis Arenaviruses (LCMV): LCMV Primary Screen - GLuc reporter signal (AID 1347086); further: nearly all actives have a fitted effect of over 70% in size
Sequence of Nucleoprotein (Lymphocytic choriomeningitis virus (strain Armstrong)) (P09992 whole entry, looked up): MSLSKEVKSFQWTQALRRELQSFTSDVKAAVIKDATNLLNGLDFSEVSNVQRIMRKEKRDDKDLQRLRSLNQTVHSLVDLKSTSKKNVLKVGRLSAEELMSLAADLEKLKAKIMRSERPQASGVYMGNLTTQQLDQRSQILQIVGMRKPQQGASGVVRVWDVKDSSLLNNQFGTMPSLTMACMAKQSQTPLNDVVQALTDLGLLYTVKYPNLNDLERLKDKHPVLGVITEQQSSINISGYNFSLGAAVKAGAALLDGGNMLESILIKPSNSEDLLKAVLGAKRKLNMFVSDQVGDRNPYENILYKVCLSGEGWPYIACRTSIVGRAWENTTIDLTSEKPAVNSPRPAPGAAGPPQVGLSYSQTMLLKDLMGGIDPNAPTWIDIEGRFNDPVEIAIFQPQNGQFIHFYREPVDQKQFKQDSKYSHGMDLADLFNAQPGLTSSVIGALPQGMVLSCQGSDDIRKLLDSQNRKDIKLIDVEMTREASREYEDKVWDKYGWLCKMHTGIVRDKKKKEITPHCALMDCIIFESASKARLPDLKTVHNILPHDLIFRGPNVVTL

Measured: Potency
Potency means the concentration at half of the fitted maximal effect.

Nc1ccc(O)c(C(=O)O)c1
inactive: all assays above

c1cnc2cc3c(cc2n1)C1CNCC3C1
active: [2] 24300 nM
inactive: all other assays above

CN(C)CCOC(C)(c1ccccc1)c1ccccn1 (stereo not given)
inactive: all assays above

CN1CCC(=C2c3ccccc3C=Cc3ccccc32)CC1
inactive: all assays above

CC1Cc2ccccc2N1NC(=O)c1ccc(Cl)c(S(N)(=O)=O)c1 (stereo not given)
inactive: all assays above

CNCCC(Oc1ccc(C(F)(F)F)cc1)c1ccccc1 (stereo not given)
inactive: all assays above

CCOc1ccccc1OCCN[C@H](C)Cc1ccc(OC)c(S(N)(=O)=O)c1
inactive: all assays above

CC1(C)NC(=O)N(c2ccc([N+](=O)[O-])c(C(F)(F)F)c2)C1=O
inactive: all assays above

O=C(O)CCCc1ccccc1
inactive: all assays above

CC(C)(O)c1ccccc1CC[C@@H](SCC1(CC(=O)O)CC1)c1cccc(/C=C/c2ccc3ccc(Cl)cc3n2)c1
inactive: all assays above

CN(C)c1ccc(O)c2c1C[C@H]1C[C@H]3[C@H](N(C)C)C(=O)C(C(N)=O)=C(O)[C@@]3(O)C(=O)C1=C2O
inactive: all assays above

Nc1nc2c(ncn2COCCO)c(=O)[nH]1
inactive: all assays above

Cc1oncc1C(=O)Nc1ccc(C(F)(F)F)cc1
inactive: all assays above

Cc1nc(-c2ccc(OCC(C)C)c(C#N)c2)sc1C(=O)O
inactive: all assays above

CC(N)C12CC3CC(CC(C3)C1)C2 (stereo not given)
inactive: all assays above

CN1CCN(CCCN2c3ccccc3Sc3ccc(C(F)(F)F)cc32)CC1
inactive: all assays above

C[N+]1(C)CCC(OC(=O)C(O)(c2ccccc2)C2CCCC2)C1 (stereo not given)
inactive: all assays above

Clc1ccc2c(c1)C(N1CCNCC1)=Nc1ccccc1O2
inactive: all assays above

NNc1nncc2ccccc12
inactive: all assays above

COC(=O)N[C@H](C(=O)N[C@@H](Cc1ccccc1)[C@@H](O)CN(Cc1ccc(-c2ccccn2)cc1)NC(=O)[C@@H](NC(=O)OC)C(C)(C)C)C(C)(C)C
inactive: all assays above

Cc1cc(C)cc(OCC2CNC(=O)O2)c1 (stereo not given)
inactive: all assays above

Cn1cc[nH]c1=S
inactive: all assays above

CN(C)C(=N)N=C(N)N
inactive: all assays above

Cc1ccccc1C(OCCN(C)C)c1ccccc1 (stereo not given)
inactive: all assays above

Nc1[nH]c(=O)ncc1F
inactive: all assays above

CCN(C)C(=O)Oc1cccc([C@H](C)N(C)C)c1
inactive: all assays above

C=C[C@H]1CN2CC[C@H]1C[C@@H]2[C@@H](O)c1ccnc2ccc(OC)cc12
inactive: all assays above

COc1cc2nc(N3CCN(C(=O)C4CCCO4)CC3)nc(N)c2cc1OC (stereo not given)
inactive: all assays above

NC[C@H](O)c1ccc(O)c(O)c1
inactive: all assays above

CN1CCN(C(c2ccccc2)c2ccccc2)CC1
inactive: all assays above

OCCN1CCN(CCCN2c3ccccc3Sc3ccc(Cl)cc32)CC1
inactive: all assays above

Cc1cccc(Nc2ccncc2S(=O)(=O)NC(=O)NC(C)C)c1
inactive: all assays above

CCOC(=O)C1=C(C)NC(C)=C(C(=O)OC)C1c1cccc(Cl)c1Cl (stereo not given)
inactive: all assays above

OCCN(CCO)c1nc(N2CCCCC2)c2nc(N(CCO)CCO)nc(N3CCCCC3)c2n1
inactive: all assays above

COc1cc2nc(N3CCN(C(=O)c4ccco4)CC3)nc(N)c2cc1OC
inactive: all assays above

CN1CCN(CCCN2c3ccccc3Sc3ccc(Cl)cc32)CC1
inactive: all assays above

O[C@@H]1CO[C@H]2[C@@H]1OC[C@@H]2O
inactive: all assays above

CC(C)C[C@H](NC(=O)[C@H](CCc1ccccc1)NC(=O)CN1CCOCC1)C(=O)N[C@@H](Cc1ccccc1)C(=O)N[C@@H](CC(C)C)C(=O)[C@@]1(C)CO1
active: [1] 485 nM | [2] 432 nM | [3] 544 nM | [4] 385 nM

OCCN1CCN(CCCN2c3ccccc3Sc3ccc(C(F)(F)F)cc32)CC1
inactive: all assays above

CCN(CCO)CCCC(C)Nc1ccnc2cc(Cl)ccc12 (stereo not given)
inactive: all assays above

CCCCC1=NC2(CCCC2)C(=O)N1Cc1ccc(-c2ccccc2-c2nn[nH]n2)cc1
inactive: all assays above

CCN(CC)C(=S)SSC(=S)N(CC)CC
active: [1] 193 nM | [2] 122 nM | [3] 863 nM | [4] 193 nM

NS(=O)(=O)c1cc2c(cc1C(F)(F)F)NCNS2(=O)=O
inactive: all assays above

CC1=C(C(=O)O)N2C(=O)[C@@H](NC(=O)[C@H](N)c3ccccc3)[C@H]2SC1
inactive: all assays above

N[C@@H]1CONC1=O
inactive: all assays above

CCC[C@H](N[C@@H](C)C(=O)N1[C@H](C(=O)O)C[C@@H]2CCCC[C@@H]21)C(=O)OCC
inactive: all assays above

O=c1n(CCCN2CCN(c3cccc(Cl)c3)CC2)nc2ccccn12
inactive: all assays above

CC(=O)SC[C@@H](C)C(=O)N1CCC[C@H]1C(=O)N[C@@H](Cc1ccccc1)C(=O)O
inactive: all assays above

Nc1nnc(-c2cccc(Cl)c2Cl)c(N)n1
inactive: all assays above

CCCCNc1ccc(C(=O)OCCOCCOCCOCCOCCOCCOCCOCCOCCOC)cc1
inactive: all assays above

Nc1cc(-c2ccncc2)c[nH]c1=O
inactive: all assays above

C[C@@H](c1ncncc1F)C(O)(Cn1cncn1)c1ccc(F)cc1F (stereo not given in full)
inactive: all assays above

Cc1onc(-c2ccccc2Cl)c1C(=O)N[C@@H]1C(=O)N2[C@@H]1SC(C)(C)[C@@H]2C(=O)O
inactive: all assays above

O=C(O)P(=O)(O)O
inactive: all assays above

CC(=O)O[C@]1(C(C)=O)CC[C@H]2[C@@H]3C=C(Cl)C4=CC(=O)[C@@H]5C[C@@H]5[C@]4(C)[C@H]3CC[C@@]21C
inactive: all assays above

O=c1[nH]cnc2c1ncn2[C@H]1CC[C@@H](CO)O1
inactive: all assays above

Cn1c(=O)c2c(ncn2CC(O)CO)n(C)c1=O (stereo not given)
inactive: all assays above

CN(C)CC[C@@H](c1ccc(Br)cc1)c1ccccn1
inactive: all assays above

NC(=O)OCC(COC(N)=O)c1ccccc1
inactive: all assays above

CN(C/C=C/C#CC(C)(C)C)Cc1cccc2ccccc12
inactive: all assays above
